Rows were chosen to be rich in hits. Some 1.2% of all compounds tested hit in one or more screens of this group.
RGS4-Gao reg: modulators of RGS4 binding to Galphao, primary screen, biochemical, multiplexed bead flow cytometry | Guanine nucleotide-binding protein G(o) subunit alpha (Homo sapiens), P09471 | actives lie on both sides | binding response (% of control), % at 10 µM | 0.33% of 220,000 active; in the data active = binding response below about 49% or above about 150%; inactive = in between;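 note: fluorescent Galphao activated with aluminum fluoride binding bead-coupled RGS4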
GSH bead fluor: compound fluorescence on glutathione beads, profiling panel, artefact control, biophysical, 488/530 nm, flow cytometry. GSH beads flow cytometry, compound fluorescence 488/530 nm; stronger effect = higher value. fluorescence (KMESF) at 10 µM. 0.25% of 190,000 active; in the data active = fluorescence above about 89;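 note: glutathione beads carrying GST-tagged Bcl family fusion proteins plus one bare bead set; values are compound well signal with DMSO vehicle wells as background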
RGS16-Gao HTS: modulators of RGS16 binding to Galphao, primary screen, biochemical, human proteins, multiplexed bead flow cytometry | Regulator of G-protein signaling 16 (Homo sapiens) + Guanine nucleotide-binding protein … | bead-based flow cytometry RGS16-Galphao binding, fluorescence; actives lie on both sides | binding response (% of control), % at 10 µM | 0.38% of 220,000 active;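 note: Galphao activated by GDP with aluminum fluoride before binding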
Target sequence (O15492 whole entry, looked up): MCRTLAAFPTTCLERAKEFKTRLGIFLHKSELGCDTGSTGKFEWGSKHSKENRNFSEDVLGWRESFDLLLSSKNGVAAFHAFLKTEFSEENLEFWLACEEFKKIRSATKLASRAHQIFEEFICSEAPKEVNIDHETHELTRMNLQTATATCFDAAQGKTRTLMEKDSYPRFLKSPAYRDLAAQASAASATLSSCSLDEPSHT
Target sequence (P09471 whole entry, looked up): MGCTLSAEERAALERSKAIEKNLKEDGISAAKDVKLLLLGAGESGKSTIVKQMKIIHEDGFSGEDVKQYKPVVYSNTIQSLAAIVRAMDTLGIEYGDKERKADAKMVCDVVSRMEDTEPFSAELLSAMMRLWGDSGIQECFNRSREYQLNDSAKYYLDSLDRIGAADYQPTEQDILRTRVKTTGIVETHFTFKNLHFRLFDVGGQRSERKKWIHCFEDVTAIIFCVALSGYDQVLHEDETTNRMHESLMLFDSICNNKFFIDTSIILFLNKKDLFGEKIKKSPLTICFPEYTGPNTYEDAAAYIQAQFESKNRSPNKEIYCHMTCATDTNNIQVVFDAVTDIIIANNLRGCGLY
RGS7-Gao: RGS7-Galphao binding modulators, primary screen, biochemical, multiplexed bead flow cytometry; actives lie on both sides; binding response (% of control), % at 10 µM; 0.35% of 220,000 active; AID 1439, 2008; in the data active = binding response below about 49% or above about 150%; inconclusive = no clear call, values can overlap the other calls; inactive = in between;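 note: fluorescent Galphao held in activated GDP-AlF4 state binding bead-coupled RGS7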
RGS8-Gao reg: RGS8-Galphao binding modulators, primary screen, biochemical, multiplexed bead flow cytometry | 0.34% of 220,000 active | actives lie on both sides | Guanine nucleotide-binding protein G(o) subunit alpha (Homo sapiens), P09471 | response (percent of control binding), % at 10 µM; in the data active = response below about 60% or above about 140%; inactive = in between;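 note: Galphao activated as the GDP aluminium fluoride complex binding bead-coupled RGS8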
Avidin fluor: green autofluorescence of compounds with avidin beads – biophysical, 488/530 nm, flow cytometry, artefact control, profiling panel; fluorescence (KMESF) at 10 µM; 0.38% of 220,000 active; AID 1775, 2009; compound fluorescence 488/530 nm; stronger effect = higher value; in the data active = fluorescence above about 47
RGS-Gao: modulators of RGS–Galpha-o binding, primary screen, biochemical, multiplexed beads, flow cytometry, RGS4/7/8/16/19; AID 1504, 2009; shares compounds with RGS16-Gao HTS; multiplexed bead flow cytometry; 99% of 1,600 active; RGS4–Galpha-o binding response, % at 10 µM;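 note: fluorescently labeled Galpha-o bound to GDP with aluminium fluoride binding biotinylated RGS beads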
Avidin counter: disruption of biotin probe capture by avidin, counter-screen for RGS protein interaction modulators, biochemical, flow cytometry, bead-based. streptavidin beads, fluorescein-biotin binding. 1,700 tested, under 10 active. inhibition, % at 10 µM. AID 1783, 2009. shares compounds with RGS16-Gao HTS;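 active = inhibition above 50%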;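 note: median green fluorescence of gated singlet beads compared with DMSO control wells; 0% = DMSO wells and 100% = complete loss of bead fluorescence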
RGS8-Gao single: RGS8-Galphao binding modulators, confirmation, biochemical, multiplexed bead flow cytometry, single concentration | shares compounds with RGS16-Gao HTS | bead-based flow cytometry RGS8-Galphao binding, fluorescence; actives lie on both sides | binding response (% of control), % at 10 µM | 3% of 1,700 active; in the data active = binding response below about 72% or above about 130%; inactive = in between;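 note: Galphao activated as GDP AlF4 complex before binding bead RGS8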
RGS7-Gao confirm: RGS7-Galphao binding modulators, confirmation, biochemical, multiplexed bead flow cytometry, single concentration; shares compounds with RGS16-Gao HTS; bead-based flow cytometry RGS7-Galphao binding; actives lie on both sides; response (percent of control binding), % at 10 µM; 7.8% of 1,700 active; AID 1837, 2009; in the data active = response below about 75% or above about 130%; inactive = in between;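 note: fluorescent Galphao activated with GDP and aluminum fluoride binding bead-coupled RGS7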
RGS16-Gao single: modulators of RGS16-Galphao protein binding, confirmation, biochemical, single concentration, multiplexed bead flow cytometry; shares compounds with RGS16-Gao HTS; bead-based flow cytometry; actives lie on both sides; response (% of control binding), % at 10 µM; 4% of 1,700 active; AID 1838, 2009; in the data active = response below about 74% or above about 130%; inactive = in between;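 note: Galphao activated as the GDP aluminium fluoride complex binding bead-coupled RGS16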
RGS4-Gao single: modulators of RGS4-Galphao protein binding, confirmation, biochemical, single concentration, multiplexed bead flow cytometry. shares compounds with RGS16-Gao HTS. AID 1840, 2009. 4% of 1,700 active. binding response (% of control), % at 10 µM. actives lie on both sides; in the data active = binding response below about 74% or above about 130%; inactive = in between
RGS19-Gao single: regulators of RGS19-Galphao binding, confirmation, biochemical, single point, multiplexed bead flow cytometry; AID 1841, 2009; 5% of 1,700 active; shares compounds with RGS16-Gao HTS; response (percent of control binding), % at 10 µM; bead-based flow cytometry RGS19-Galphao binding; actives lie on both sides; in the data active = response below about 50% or above about 160%; inactive = in between;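 note: 100% = no compound control and 0% = blank background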
Starred values were filed as active, the others as inactive; ? = inconclusive; nt = no result shown; [ ] = remark or other dose. Unless noted, the rule behind the calls is not given here.

SMILES	RGS4-Gao reg	GSH bead fluor	RGS16-Gao HTS	RGS7-Gao	RGS8-Gao reg	Avidin fluor	RGS-Gao	Avidin counter	RGS8-Gao single	RGS7-Gao confirm	RGS16-Gao single	RGS4-Gao single	RGS19-Gao single
CCCCNC(=O)c1cnc2n(c1=O)CCS2	101.9	23	98.9	103.0	101.4	29	nt	nt	nt	nt	nt	nt	nt
O=C(Cc1n[nH]c(=O)[nH]c1=O)N/N=C/c1ccccc1	102.6	9	102.7	101.7	104.2	21	nt	nt	nt	nt	nt	nt	nt
COc1ccc(NC(=O)CC(NCCc2ccccc2)C(=O)O)c(OC)c1 (configuration not stated)	99.5	13	100.5	99.1	101.0	23	nt	nt	nt	nt	nt	nt	nt
CCn1c(=O)ccc2cc([N+](=O)[O-])ccc21	94.8	18	95.0	96.1	98.3	10	nt	nt	nt	nt	nt	nt	nt
CCN(CC)C(=O)Oc1ccc(Cl)c2cccnc12	101.1	29	100.2	?	102.5	10	nt	nt	nt	nt	nt	nt	nt
NNC(=O)c1csc(CS(=O)(=O)c2ccc(Cl)cc2)n1	110.6	nt	101.5	?	85.6	12	nt	0.1	108.8	116.5	111.3	110.7	96.9
CCN=c1scc(C)n1/N=C/c1ccc(O)c(O)c1O	80.3	26	55.1	64.8	58.7*	4	80.3*	0.7	66.8*	63.8*	63.6*	78.2	46.9*
CCc1nc(SCC(=O)c2ccc3c(c2)OCCO3)c2ccccc2n1	119.9	25	242.1	111.0	142.5*[activator]	15	119.9*	-1.3	105.5	106.3	105.2	105.1	97.1
Cc1ccc(N2CCN(CCc3nc4cc(NS(C)(=O)=O)ccc4n3C)CC2)cc1	120.0	64	278.2	120.3	147.1*[activator]	9	120.0*	-0.2	105.5	100.8	109.1	103.5	98.2
CC(=O)OCCCNc1cc(Sc2nc3ccccc3s2)c2nonc2c1[N+](=O)[O-]	82.5	24	8.5*	96.0	50.8*	-2	82.5*	0.0	77.9	77.6	82.2	96.1	26.2*
COc1ccccc1-c1nnc(SC(C)C(=O)O)n1-c1ccccc1 (configuration not stated)	97.7	17	99.6	100.3	96.8	9	nt	nt	nt	nt	nt	nt	nt
O=C(O)CCCCCN1C(=O)/C(=C\c2ccncc2)SC1=S	102.4	7	204.9	100.3	122.2	11	nt	nt	nt	nt	nt	nt	nt
